Assay results as given in PubChem BioAssay (NCATS).
Records with an inconclusive call do not appear. Activity calls are given as the source filed them. Calls come from the whole dose curve; as a rule, active = well fitted curve in the direction sought with a large enough effect; inconclusive = small, poorly fitted or top-dose-only effect, or another doubt; inactive = no such curve, though single readings can be large; an effect the other way counts as inactive or inconclusive.

Columns and labels:
[1] = qHTS of pediatric cancer cell lines to identify multiple opportunities for drug repurposing: Primary screen for TC32 cells (AID 1347089); note: nearly all actives have a fitted effect of over 60% in size
In short: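 TC32 cells, 500-1,000/well in growth medium, compound-treated 48 h at 37 °C; viability from CellTiter-Glo luminescence. Primary screen: MIPE 11-point (0.78 nM–46 µM final), NPC 8-point (0.59 nM–46 µM final); confirmatory at 11-point dilutions.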

[2] = qHTS of pediatric cancer cell lines to identify multiple opportunities for drug repurposing: Primary screen for DAOY cells (AID 1347090); note: nearly all actives have a fitted effect of over 55% in size
In short: (§1)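 Eight- or eleven-point concentration series, 48 h treatment at 37 degrees C in growth media; readout CellTiter-Glo luminescence. Potency and efficacy were taken from the concentration-response curves.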

[3] = qHTS of pediatric cancer cell lines to identify multiple opportunities for drug repurposing: Primary screen for SJ-GBM2 cells (AID 1347091)
In short: as §1

[4] = qHTS of pediatric cancer cell lines to identify multiple opportunities for drug repurposing: Primary screen for A673 cells (AID 1347092); note: nearly all actives have a fitted effect of over 45% in size
In short: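 A673 cells (500-1,000 cells/well) were treated 48 hours at 37 degrees C with compounds at 11-point (0.78 nM to 46 µM) or 8-point (0.59 nM to 46 µM) dilutions. Viability read by CellTiter-Glo luminescence; concentration-response curves fitted.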

[5] = qHTS of pediatric cancer cell lines to identify multiple opportunities for drug repurposing: Primary screen for BT-37 cells (AID 1347094)
In short: (§2)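 500-1,000 cells/well; 5 h pre-incubation 37 °C/5% CO2; compound pinned; 48 h; CellTiter-Glo, 15 min RT; luminescence. MIPE 11-pt from 0.78 nM, NPC 8-pt from 0.59 nM final. Bortezomib 2.3 µM final as positive control.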

[6] = qHTS of pediatric cancer cell lines to identify multiple opportunities for drug repurposing: Primary screen for NB-EBc1 cells (AID 1347095)
In short: as §2

[7] = qHTS of pediatric cancer cell lines to identify multiple opportunities for drug repurposing: Primary screen for U-2 OS cells (AID 1347096); note: nearly all actives have a fitted effect of over 50% in size
In short: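 Cells (500-1,000/well) in growth media were settled 5 h at 37 degrees C, then given compounds for 48 h. Viability was read as CellTiter-Glo luminescence. Primary runs used MIPE at 11 points (0.78 nM-46 µM) and NPC at 8 points (0.59 nM-46 µM); follow-ups used 11 points.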

[8] = qHTS of pediatric cancer cell lines to identify multiple opportunities for drug repurposing: Primary screen for Saos-2 cells (AID 1347097); note: nearly all actives have a fitted effect of over 40% in size
In short: as §2

[9] = qHTS of pediatric cancer cell lines to identify multiple opportunities for drug repurposing: Primary screen for SK-N-MC cells (AID 1347093)
In short: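 Metabolically active cells were quantified by ATP-dependent luminescence (CellTiter-Glo, 15 min at room temperature) following 48 h treatment. Cells had been plated at 500-1,000 per well and settled for 5 h beforehand.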
Potency is the fitted concentration of half-maximal effect.

Structure (SMILES) | Potency [1] | Potency [2] | Potency [3] | Potency [4] | Potency [5] | Potency [6] | Potency [7] | Potency [8] | Potency [9]
O=C(C=Cc1c(C(=O)O)[nH]c2cc(Cl)cc(Cl)c12)Nc1ccccc1 | inactive | inactive | inactive | inactive | inactive | inactive | inactive | inactive | 
C=CC(=O)Nc1cc2c(Nc3ccc(F)c(Cl)c3)ncnc2cc1OCCCN1CCOCC1 | inactive | 18700 nM (active) |  | 4690 nM (active) | 6850 nM (active) | 18700 nM (active) | 7430 nM (active) | 5900 nM (active) | 2350 nM (active)
C1Cc2[nH]nc(-c3nn[nH]n3)c2C1 | inactive | inactive | inactive | inactive | inactive | inactive | inactive | inactive | 
Cc1nc(Nc2n[nH]c3c2CN(C(=O)N[C@H](CN(C)C)c2ccccc2)C3(C)C)c2sccc2n1 | 739 nM (active) | 11800 nM (active) |  | 14.8 nM (active) | 611 nM (active) | 10500 nM (active) | 9350 nM (active) | 1660 nM (active) | 33.2 nM (active)
Nc1ncnc2c1c(-c1cccc(OCc3ccccc3)c1)cn2C1CC(CN2CCCC2)C1 (stereo not drawn) | 6580 nM (active) | inactive | 20900 nM (active) | 18700 nM (active) |  | 4690 nM (active) |  | 743 nM (active) | 662 nM (active)
O=C(O)Cn1nnc(-c2cc(N3CCC(Oc4cc(F)ccc4Br)CC3)no2)n1 | inactive | inactive | 469 nM (active) | 372 nM (active) |  | inactive | inactive |  | 
C=CCn1c(=O)c2cnc(Nc3ccc(N4CCN(C)CC4)cc3)nc2n1-c1cccc(C(C)(C)O)n1 | 2620 nM (active) | 372 nM (active) |  | 74.3 nM (active) | 611 nM (active) | 209 nM (active) | 3720 nM (active) |  | 83.3 nM (active)
C=CC(=O)Nc1cc2c(Nc3ccc(F)c(Cl)c3)ncnc2cc1C#CC(C)(C)N1CCN(C)CC1 | 11700 nM (active) | 5900 nM (active) | 2960 nM (active) | 1480 nM (active) | 3850 nM (active) |  | 7430 nM (active) | 4180 nM (active) | 
COc1ccc2c(OCc3nnc4ccc(-c5ccccc5)nn34)ccnc2c1 | inactive | inactive |  | inactive | inactive | inactive | inactive | inactive | inactive
Cc1c(NC(=O)OC[C@@H]2COCCN2)cn2ncnc(Nc3ccc4c(cnn4Cc4cccc(F)c4)c3)c12 | inactive | 74.3 nM (active) |  | 46.9 nM (active) |  |  |  |  | 93.5 nM (active)
CC[C@H](CO)Nc1nc(NCc2ccccc2)c2ncn(C(C)C)c2n1 | inactive | 23500 nM (active) | 16600 nM (active) | 18700 nM (active) | 27300 nM (active) |  | inactive |  | 
N#Cc1c(O)c2c(-c3ccc(-c4ccccc4O)cc3)csc2[nH]c1=O | inactive | inactive |  | inactive | inactive | inactive | inactive | inactive | inactive
CC(C)CC(=O)Nc1n[nH]c2c1CN(C(=O)C1CCN(C)CC1)C2(C)C | 5870 nM (active) | 11800 nM (active) | 1480 nM (active) | 187 nM (active) | 485 nM (active) |  |  | 5260 nM (active) | 52.6 nM (active)
CC(C)c1ccccc1Cc1cc(C(=O)Nc2ccc(S(=O)(=O)c3ccccc3C(C)(C)C)cc2)c(O)c(O)c1O | inactive | 29600 nM (active) | 2960 nM (active) | 18700 nM (active) | 24300 nM (active) | 2350 nM (active) | inactive | 26400 nM (active) | 
COc1ccc(F)c(F)c1C(=O)c1cnc(NC2CCN(S(C)(=O)=O)CC2)nc1N | 5870 nM (active) | 3720 nM (active) |  | 1480 nM (active) | 3430 nM (active) | 296 nM (active) |  | 2350 nM (active) | 1870 nM (active)
CCCCN1CCC(CNC(=O)c2c3n(c4ccccc24)CCCO3)CC1 | inactive | 1870 nM (active) |  | 1480 nM (active) |  | 13200 nM (active) | inactive |  | 4690 nM (active)
Cc1cnc(-c2cnc(NCCNc3ccc(C#N)cn3)nc2-c2ccc(Cl)cc2Cl)[nH]1 | inactive | 14800 nM (active) |  | 1870 nM (active) | inactive |  | inactive |  | 105 nM (active)
CN(C)CC(C)(C)CNc1nn2c(-c3ccccc3)nnc2cc1C1CCC1 | 18600 nM (active) |  | 1180 nM (active) | 743 nM (active) | 863 nM (active) | 264 nM (active) | inactive | 5900 nM (active) | 469 nM (active)
CN(C)c1nc(Cc2ccc(NC(=O)c3ccc4ccccc4c3)cc2)nc(Cl)c1CC(=O)O | inactive |  | inactive | inactive | inactive | inactive | inactive | inactive | inactive
CCCn1c(=O)c2[nH]c(-c3cnn(Cc4cccc(C(F)(F)F)c4)c3)nc2n(CC)c1=O | inactive | inactive |  |  |  |  | inactive |  | 
C=CC(=O)N1CCC[C@@H](n2nc(-c3ccc(Oc4ccccc4)cc3)c3c(N)ncnc32)C1 | inactive | 23500 nM (active) |  | 9350 nM (active) |  | 10500 nM (active) | inactive |  | 372 nM (active)
c1ccc2c(CCNc3ccc(Nc4ccncc4)cc3)c[nH]c2c1 | 20800 nM (active) |  | 5900 nM (active) | 18700 nM (active) | 4320 nM (active) | 2350 nM (active) | inactive | 14800 nM (active) | 1870 nM (active)
O=C(Nc1ncc(-c2cc(C(F)F)nn2-c2c(Cl)cccc2Cl)s1)C1CC1 | 1310 nM (active) |  | 332 nM (active) | 296 nM (active) | 863 nM (active) | 296 nM (active) | 1870 nM (active) |  | 296 nM (active)
C[C@@H](Oc1cc(-n2cnc3ccc(CN4CCN(C)CC4)cc32)sc1C(N)=O)c1ccccc1C(F)(F)F | 294 nM (active) |  | 29.6 nM (active) | 74.3 nM (active) | 153 nM (active) |  | 29600 nM (active) |  | 105 nM (active)
O=C(NC1CCNCC1)c1[nH]ncc1NC(=O)c1c(Cl)cccc1Cl | 2340 nM (active) | 1180 nM (active) |  | 59 nM (active) | 1370 nM (active) | 1870 nM (active) |  | 1660 nM (active) | 526 nM (active)
COc1c(OCCCN2CCOCC2)ccc2c3n(c(=NC(=O)c4cnc(N)nc4)nc12)CCN3 | 2550 nM (active) |  | 2040 nM (active) | 162 nM (active) |  | 102 nM (active) | inactive | 51.2 nM (active) | 28.8 nM (active)
COc1cc(C(=O)NS(=O)(=O)c2ccccc2C)ccc1Cc1cn(C)c2ccc(NC(=O)OC3CCCC3)cc12 | inactive | 29600 nM (active) |  | 14800 nM (active) |  | inactive |  | 20900 nM (active) | 8330 nM (active)
C[C@@H]1CN(CC(=O)Nc2ccc3c(c2)Cc2cccc(-c4cc(=O)cc(N5CCOCC5)o4)c2S3)C[C@H](C)O1 | inactive |  | 14800 nM (active) | 14800 nM (active) |  | 18700 nM (active) |  | 10500 nM (active) | 4180 nM (active)
CN1c2cc(O)c(N=NC(N)=O)cc2CC1S(=O)(=O)O (stereo not drawn) | inactive | inactive |  | inactive | inactive | inactive | inactive | inactive | 
